Tau fluor cs – counter-screen for tau fibril formation inhibitors. tau K18 P301L Alexa594 fluorescence, heparin fibrillization. Potency, µM (top dose mostly 57.7 µM). 280,000 compounds, 0.93% hits; note: nearly all actives have a fitted effect of over 55% in size
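Human K18 P301L tau (15 uM unlabeled plus 0.24 uM Alexa 594-labeled, final) in 100 mM sodium acetate pH 7 was mixed with compound and 20 uM heparin and incubated 6 hr at 37 C.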
USP1 inh – inhibitors of human USP1/UAF1 deubiquitinase | 390,000 compounds, 0.23% hits | recombinant USP1/UAF1, Ub-Rhodamine cleavage fluorescence | Potency, µM (titrated, usually from 57.1 µM), usual class: inhibitors | O94782; note: nearly all actives have a fitted effect of over 60% in size
Target sequence (O94782 whole entry, looked up): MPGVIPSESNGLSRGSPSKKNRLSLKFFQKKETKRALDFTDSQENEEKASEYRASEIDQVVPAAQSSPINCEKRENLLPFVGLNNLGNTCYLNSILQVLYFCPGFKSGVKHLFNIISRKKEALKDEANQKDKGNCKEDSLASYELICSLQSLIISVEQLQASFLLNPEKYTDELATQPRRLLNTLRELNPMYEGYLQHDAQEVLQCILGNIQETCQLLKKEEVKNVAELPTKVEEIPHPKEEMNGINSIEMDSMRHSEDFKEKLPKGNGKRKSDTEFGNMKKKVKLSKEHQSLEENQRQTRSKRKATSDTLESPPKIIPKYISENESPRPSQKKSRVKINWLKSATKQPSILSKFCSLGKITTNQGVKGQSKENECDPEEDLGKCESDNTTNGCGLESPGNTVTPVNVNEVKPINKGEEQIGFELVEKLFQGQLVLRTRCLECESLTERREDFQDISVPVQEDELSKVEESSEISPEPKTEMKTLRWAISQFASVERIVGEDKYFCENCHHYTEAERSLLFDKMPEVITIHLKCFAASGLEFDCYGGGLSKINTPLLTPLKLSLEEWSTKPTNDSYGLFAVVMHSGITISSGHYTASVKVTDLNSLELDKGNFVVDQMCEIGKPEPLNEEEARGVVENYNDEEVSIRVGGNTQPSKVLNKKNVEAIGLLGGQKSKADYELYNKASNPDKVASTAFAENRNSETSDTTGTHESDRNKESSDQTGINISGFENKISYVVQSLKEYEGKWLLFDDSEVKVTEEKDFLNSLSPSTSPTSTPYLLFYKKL
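1 nM enzyme complex + cpd, 15 min RT; start with Ub-Rho 150nM final; kinetic fluorescence ex 480/em 540, 6 reads q60 s. Buffer 50mM HEPES pH 7.8, 0.5mM EDTA, 0.1 mg/ml BSA, 1mM TCEP, 0.01% Tween-20.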
FBPA coupling cs – counter-screen for Giardia aldolase inhibitors: coupling enzyme system. activity change, negative = inhibition, % at 58.2 µM, hits read low. coupling enzyme system counterscreen, AmpLite Red fluorescence. AID 2472. 290,000 compounds, 0.67% hits; in the data active = activity change below about -30%
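Final compound at 57.5 uM, incubated 10 min at RT with coupling enzyme reagent (glyceraldehyde-3-phosphate), then 20 min with substrate and AmpLite Red detection. Fluorescence read at 525/598 nm; tests interference with the coupling assay, not aldolase inhibition.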
Tau fibril FP – blocks human tau fibril formation measured by polarization; P10636; K18 P301L tau heparin fibrillization, Alexa594 FP, 6 h; Potency, µM (titrated, usually from 57.7 µM), hits mostly inhibitors; 280,000 compounds, 0.39% hits; AID 1468; note: nearly all actives have a fitted effect of over 55% in size
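Human K18 P301L fragment (15 uM unlabeled plus 0.24 uM Alexa 594-labeled) in 100 mM sodium acetate pH 7 with compound, aggregation induced by 20 uM heparin for 6 hr at 37 C. ThT (30 uM) added for 1 hr, then Alexa 594 FP read.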
Tau fibril ThT – inhibitors of human tau fibril formation, thioflavin T binding; P10636; 270,000 compounds, 2.1% hits; Potency, µM (series often up to 57.4 µM), actives largely listed as inhibitors; recombinant tau K18 P301L (four-repeat tau fragment), heparin-induced fibrillization, ThT fluorescence; note: nearly all actives have a fitted effect of over 55% in size
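In this qHTS, human K18 P301L tau is incubated with compound and heparin for 6 hr at 37 C, and Thioflavin T fluorescence then reports fibril load.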
Large screens that a line does not name were inactive; [ ] = dose if it differs, or a comment. The list is not random: actives were taken first. Their share in the collection is about 2.3%. Unless noted, calls come from the whole dose curve; as a rule, active = well fitted curve in the direction sought with a large enough effect; inconclusive = small, poorly fitted or top-dose-only effect, or another doubt; inactive = no such curve, though single readings can be large; an effect the other way counts as inactive or inconclusive.

CCN(c1ccccc1)S(=O)(=O)c1nnc(NC(=O)C2CCCCC2)s1	Tau fibril ThT 3.5µM (no result: FBPA coupling cs)
CCC(=O)N1C2=C(c3ccccc3[C@@H]1CC(=O)Nc1ccc3ccccc3c1)[C@@H]1C(=O)N(c3ccccc3)C(=O)[C@@H]1[C@H](C)C2	none (no result: USP1 inh)
COc1ccc(C(=O)N/N=C/c2ccc(OC(=O)c3cccc4ccccc34)c([N+](=O)[O-])c2)cc1	Tau fluor cs inconclusive, Tau fibril ThT 5.01µM
CCOc1ccc(NC(=S)/C(=C(\[O-])c2ccc(C)c([N+](=O)[O-])c2)[n+]2ccccc2)cc1	Tau fibril ThT 25µM
CN1CCN(c2ncc3nc(-c4ccccc4)c(=O)n(C)c3n2)CC1	none (no result: Tau fluor cs, USP1 inh, Tau fibril FP, Tau fibril ThT)
O=C(NCc1ccco1)C1CCN(C(=O)N2CCOc3ccc(Cl)cc32)CC1	Tau fluor cs inconclusive, Tau fibril FP inconclusive, Tau fibril ThT 20µM (no result: FBPA coupling cs)
COC(=O)c1ccccc1NC(=O)COC(=O)c1ccccc1N=Nc1ccc(N(C)C)cc1	Tau fluor cs inconclusive, Tau fibril ThT 4.47µM
NCC(c1ccccc1)c1c[nH]c2ccccc12 (centres undefined)	none
C[N+]1(C)CC[C@@H](OC(=O)[C@@](O)(c2ccccc2)C2CCCC2)C1	none (no result: Tau fluor cs, USP1 inh, Tau fibril FP, Tau fibril ThT)
O=C(NCCc1ccccc1)c1ccc(CSc2nc3ccncc3n2Cc2cccc(F)c2)cc1	none (no result: FBPA coupling cs)
CC(C)CNC(=O)C1=CC(c2ccc3c(c2)OCO3)=NS(=O)(=O)N1C	USP1 inh inconclusive (no result: FBPA coupling cs)
O=C(Nc1cc(Oc2ccc(Cl)cc2)cc([N+](=O)[O-])c1)c1ccco1	Tau fluor cs 7.08µM[quencher]
CCOC(=O)c1c(C)sc(-c2c(-c3cc(C)ccc3C)[nH]c3c2c(=O)n(C)c(=O)n3C)c1O	USP1 inh 28.2µM (no result: FBPA coupling cs)
CSc1cnc2c(=O)n(C)c(=O)[nH]c2n1	none
Cc1cccc(Cl)c1OCCN1CCCC1	FBPA coupling cs -30 (no result: Tau fluor cs, Tau fibril FP, Tau fibril ThT)
CC(=O)NC/C(C)=N\Nc1ccc([N+](=O)[O-])cc1	Tau fibril ThT 16µM
CCOC(=O)c1c(C)sc(-c2c(-c3cc(C)ccc3C)[nH]c3c2c(=O)[nH]c(=O)n3C)c1O	USP1 inh 25.1µM, Tau fibril ThT inconclusive (no result: FBPA coupling cs)
CC1CC(=O)C2=C(C1)Nc1ccccc1SC2c1ccc(F)cc1 (centres undefined)	Tau fluor cs inconclusive
CN=C(Nc1cc(Cl)ccc1Cl)SC1CC(=O)N(c2ccc(C(=O)OC)cc2)C1=O (centres undefined)	Tau fluor cs inconclusive, Tau fibril FP 28µM
CN1CCSc2ccc(C(=O)Nc3cccc(F)c3)cc21	Tau fluor cs 22µM[quencher], Tau fibril FP inconclusive, Tau fibril ThT inconclusive
COC(=O)/C(=C\C(=O)c1ccc([N+](=O)[O-])cc1)Nc1ccc(OC)cc1	Tau fluor cs inconclusive, Tau fibril FP inconclusive, Tau fibril ThT 3.2µM
CC1CCCCN1c1cc(C#N)c(C#N)cc1[N+](=O)[O-] (centres undefined)	Tau fibril ThT inconclusive
Cc1nc2ccccc2c(=O)n1/N=C/c1ccc([N+](=O)[O-])o1	Tau fluor cs inconclusive, Tau fibril FP inconclusive, Tau fibril ThT 28.2µM (no result: USP1 inh)
CN1C(=O)c2ccccc2Sc2ccc(NC(=O)N3CCN(c4ccc(F)cc4)CC3)cc21	none (no result: FBPA coupling cs)
COc1cccc2nc3cc(C)c(C)cc3nc12	USP1 inh inconclusive, FBPA coupling cs -39, Tau fibril FP inconclusive, Tau fibril ThT 22µM
C/C(=N\NC(=O)c1cnccn1)c1ccc([N+](=O)[O-])cc1	Tau fibril ThT inconclusive
NC(=S)n1[nH]c(-c2ccc([N+](=O)[O-])cc2)c(N=Nc2ccc(O)cc2)c1=O	Tau fluor cs inconclusive, Tau fibril ThT 3.2µM
O=C1OC(c2ccccc2)=C/C1=C/N1CCCCC1	Tau fibril FP inconclusive, Tau fibril ThT 28µM
CC(=O)c1ccc(NC(=O)CCc2nnc3ccc(N4CCCC4)nn23)cc1	none (no result: Tau fluor cs, FBPA coupling cs, Tau fibril FP, Tau fibril ThT)
COc1cccc(-c2nc(NC(C)C)c3ccccc3n2)c1O	Tau fluor cs 16µM[quencher], USP1 inh inconclusive, Tau fibril ThT 18µM
COc1ccc(C2/C=C\CN(C(=O)CC(C)(C)C)C(C)C(=O)N2Cc2ccc(F)cc2)cc1 (centres undefined)	none (no result: Tau fluor cs, USP1 inh, Tau fibril FP, Tau fibril ThT)

Source: PubChem BioAssay
